Drawing on PubChem BioAssay, this text covers composite z-score and z-score for 15 compounds.

The source made the active and inactive calls.

Experiment [1] is described as follows: binders of probe aFSTL3 on microarray, primary screen, stem cell growth factor project, biochemical, small-molecule microarray, fluorescence 635/667 (AID 1064).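 Also: measures binding of the biotinylated anti-FSTL3 antibody to printed compounds.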 As to conditions: higher = more signal.
A short description of experiment [2]: binders from COS7 lysate, DM2A8 probe, primary screen, torsin A project, cell lysate, small-molecule microarray, fluorescence 635/667 (AID 1065). Conditions: higher = more signal, COS7 lysate expressing mutant human TOR1A.
A short description of experiment [3]: binders of probe aFGF2 on microarray, primary screen, stem cell growth factor project, biochemical, small-molecule microarray, fluorescence 635/667 (AID 1067).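 Also: measures binding of biotinylated aFGF2 protein to printed compounds on slides; z-score merges feature fluorescence and signal-to-noise across triplicate slides.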 As to conditions: higher = more signal.
The nature of experiment [4]: binders of probe aFGF10 on microarray, primary screen, stem cell growth factor project, biochemical, small-molecule microarray, fluorescence 635/667 (AID 1071).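 Also: score merges 667 nm spot intensity and signal to noise from triplicate slides.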 As to conditions: higher = more signal.
Experiment [5] addresses Neurogenic locus notch homolog protein 2 (Homo sapiens) (UniProt Q04721). The experiment in a line: Notch2 binders on small-molecule microarrays, primary screen, biochemical, small-molecule microarray, 635 nm fluorescence, stem cell growth factors (AID 1073). Conditions: Notch2 binding, higher = more signal.
Experiment [6] concerns the target Pro-neuregulin-1, membrane-bound isoform (Homo sapiens) (UniProt Q02297). The experiment in a line: NRG1 binders on small-molecule microarrays, primary screen, psychiatric disease protein project, biochemical, small-molecule microarray, fluorescence 635/667 (AID 1075).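 Also: score combines 667 nm spot fluorescence with signal to noise.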 Conditions: NRG1 binding, 635 nm fluorescence, higher = more signal.
The test system of experiment [7] is Neuregulin-1 EGF-like domain. The experiment in a line: binders of neuregulin-1 EGF-like domain, primary screen, biochemical, small-molecule microarray, 635 nm fluorescence (AID 1081).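 Also: binding of the protein to compounds printed on small-molecule microarray slides.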 Conditions: small-molecule microarray binding, higher = more signal.
The nature of experiment [8]: FRG1 promoter luciferase signal modulators, primary screen, FRG1 inhibition for FSHD, cell-based, C2C12 myotubes, firefly/Renilla luciferase, luminescence (AID 1084). Conditions: higher = more signal, called active from +8 up or from −8 down.
Experiment [9] is described as follows: binders of probe aFST on microarray, primary screen, stem cell growth factor project, biochemical, small-molecule microarray, fluorescence 635/667 (AID 1086).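 Also: score merges 667 nm fluorescence with signal-to-noise of each printed compound spot.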 As to conditions: higher = more signal.
Experiment [10] in a line: binders of probe aHhip on microarray, primary screen, stem cell growth factor project, biochemical, small-molecule microarray, fluorescence 635/667 (AID 1087).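 Also: score merges spot fluorescence at 667nm with spot signal to noise ratio.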 Conditions: higher = more signal.

Chain of Neurogenic locus notch homolog protein 2 (Homo sapiens) (Q04721 whole entry, looked up, canonical isoform): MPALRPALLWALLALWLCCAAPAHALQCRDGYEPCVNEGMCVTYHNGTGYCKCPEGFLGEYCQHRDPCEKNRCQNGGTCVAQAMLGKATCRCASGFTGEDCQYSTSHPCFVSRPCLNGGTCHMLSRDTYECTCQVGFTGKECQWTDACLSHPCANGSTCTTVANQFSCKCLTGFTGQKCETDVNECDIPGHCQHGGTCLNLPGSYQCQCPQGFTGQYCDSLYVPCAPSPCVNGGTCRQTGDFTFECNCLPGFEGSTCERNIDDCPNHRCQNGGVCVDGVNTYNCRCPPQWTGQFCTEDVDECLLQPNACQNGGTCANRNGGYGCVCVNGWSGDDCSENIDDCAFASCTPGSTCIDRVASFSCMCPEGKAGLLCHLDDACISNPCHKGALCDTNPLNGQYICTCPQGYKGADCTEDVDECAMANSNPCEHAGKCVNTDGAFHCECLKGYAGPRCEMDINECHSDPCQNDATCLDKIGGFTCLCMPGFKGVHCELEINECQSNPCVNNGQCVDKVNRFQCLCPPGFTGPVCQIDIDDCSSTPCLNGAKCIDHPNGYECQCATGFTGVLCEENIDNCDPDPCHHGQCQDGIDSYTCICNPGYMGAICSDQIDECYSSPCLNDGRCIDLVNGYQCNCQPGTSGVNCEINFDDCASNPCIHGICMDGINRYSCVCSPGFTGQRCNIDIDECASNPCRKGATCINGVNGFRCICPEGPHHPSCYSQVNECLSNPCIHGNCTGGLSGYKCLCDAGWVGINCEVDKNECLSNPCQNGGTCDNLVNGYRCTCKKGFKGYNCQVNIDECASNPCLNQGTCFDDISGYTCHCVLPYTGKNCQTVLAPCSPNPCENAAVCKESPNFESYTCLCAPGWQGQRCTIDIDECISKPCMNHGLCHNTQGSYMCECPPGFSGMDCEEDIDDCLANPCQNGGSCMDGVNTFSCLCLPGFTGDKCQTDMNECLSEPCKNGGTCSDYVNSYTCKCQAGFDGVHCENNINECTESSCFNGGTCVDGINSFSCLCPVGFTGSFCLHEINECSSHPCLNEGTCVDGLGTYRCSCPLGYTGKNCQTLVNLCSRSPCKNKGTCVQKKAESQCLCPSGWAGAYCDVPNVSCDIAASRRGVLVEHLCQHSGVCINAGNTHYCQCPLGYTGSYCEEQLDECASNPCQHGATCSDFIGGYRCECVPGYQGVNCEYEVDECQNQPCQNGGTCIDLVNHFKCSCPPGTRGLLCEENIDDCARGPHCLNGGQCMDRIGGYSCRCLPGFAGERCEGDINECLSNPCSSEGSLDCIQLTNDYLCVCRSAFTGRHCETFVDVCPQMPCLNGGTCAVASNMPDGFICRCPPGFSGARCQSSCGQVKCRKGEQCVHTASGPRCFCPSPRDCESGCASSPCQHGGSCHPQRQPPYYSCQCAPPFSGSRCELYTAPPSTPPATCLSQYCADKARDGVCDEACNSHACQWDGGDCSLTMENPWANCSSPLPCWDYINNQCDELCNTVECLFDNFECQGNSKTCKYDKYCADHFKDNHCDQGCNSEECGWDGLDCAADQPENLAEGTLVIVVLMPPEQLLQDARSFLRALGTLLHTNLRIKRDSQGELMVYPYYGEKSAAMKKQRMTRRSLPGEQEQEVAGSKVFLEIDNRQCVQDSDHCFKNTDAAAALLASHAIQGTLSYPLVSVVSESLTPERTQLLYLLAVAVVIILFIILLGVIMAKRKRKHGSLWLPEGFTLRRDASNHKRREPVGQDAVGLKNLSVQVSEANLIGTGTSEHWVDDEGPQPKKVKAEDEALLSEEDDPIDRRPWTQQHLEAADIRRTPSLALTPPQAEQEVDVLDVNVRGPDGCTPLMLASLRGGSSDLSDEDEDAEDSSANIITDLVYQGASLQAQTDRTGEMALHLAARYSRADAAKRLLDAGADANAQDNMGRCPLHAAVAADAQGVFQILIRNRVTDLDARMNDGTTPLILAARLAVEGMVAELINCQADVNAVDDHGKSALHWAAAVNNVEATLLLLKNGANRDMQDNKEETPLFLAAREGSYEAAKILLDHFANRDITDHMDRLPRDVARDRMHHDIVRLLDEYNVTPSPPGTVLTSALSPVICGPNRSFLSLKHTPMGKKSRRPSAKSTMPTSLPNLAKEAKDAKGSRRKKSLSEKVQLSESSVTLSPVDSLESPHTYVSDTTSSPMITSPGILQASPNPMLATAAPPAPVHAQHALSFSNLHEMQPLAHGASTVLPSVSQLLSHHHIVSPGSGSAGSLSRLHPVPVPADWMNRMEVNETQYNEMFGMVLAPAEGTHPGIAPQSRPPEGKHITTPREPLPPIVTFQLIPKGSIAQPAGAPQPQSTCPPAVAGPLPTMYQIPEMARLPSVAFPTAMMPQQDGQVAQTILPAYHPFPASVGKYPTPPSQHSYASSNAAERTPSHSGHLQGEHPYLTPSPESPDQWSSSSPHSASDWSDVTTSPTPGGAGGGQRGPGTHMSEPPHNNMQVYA
Chain of Pro-neuregulin-1, membrane-bound isoform (Homo sapiens) (Q02297 whole entry, looked up, the tested form may be a part, canonical isoform): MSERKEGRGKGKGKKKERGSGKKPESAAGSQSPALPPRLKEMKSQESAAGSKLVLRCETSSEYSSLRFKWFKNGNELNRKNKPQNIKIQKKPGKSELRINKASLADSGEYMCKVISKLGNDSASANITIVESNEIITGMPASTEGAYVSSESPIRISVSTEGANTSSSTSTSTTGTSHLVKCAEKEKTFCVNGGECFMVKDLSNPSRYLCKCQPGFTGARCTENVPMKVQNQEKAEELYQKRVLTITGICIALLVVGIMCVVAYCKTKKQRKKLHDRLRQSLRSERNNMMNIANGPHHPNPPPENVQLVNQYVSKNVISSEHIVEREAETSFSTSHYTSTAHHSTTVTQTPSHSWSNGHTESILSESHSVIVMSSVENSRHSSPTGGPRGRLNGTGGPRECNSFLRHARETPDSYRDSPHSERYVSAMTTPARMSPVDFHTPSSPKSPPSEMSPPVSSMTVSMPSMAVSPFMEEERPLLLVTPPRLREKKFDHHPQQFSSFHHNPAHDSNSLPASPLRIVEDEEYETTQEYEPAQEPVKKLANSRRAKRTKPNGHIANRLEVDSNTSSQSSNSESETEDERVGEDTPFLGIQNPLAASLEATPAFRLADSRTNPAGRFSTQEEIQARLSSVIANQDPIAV

For the compound `C=CC[C@@H]1C=C[C@H](ON=C(C)CCC(=O)OC[C@H]2O[C@H](c3ccccc3)C=C[C@@H]2Oc2ccc(OC)cc2)[C@@H](CO)O1`, the composite z-score was -0.409 in [1]; -0.324 in [2]; -0.163 in experiment [3]; 0.13 in experiment [4]; -1.06 in experiment [5]; 0.372 in experiment [6]. Moreover, the composite z-score in [7] was 0.215; in [9], -0.303; in experiment [10] it was -0.147. For the same compound, in experiment [8], the z-score is 0.403 (inactive).
With `O=C1[C@H]2[C@H]3[C@H](O)[C@H](O)CC(=NO[C@@H]4O[C@H](CO)[C@@H](O)[C@H](O)[C@H]4O)[C@H]3CC[C@H]2C(=O)N1c1cccc(Oc2ccccc2)c1`, the composite z-score was -0.249 in [1]; 0.128 in experiment [2]; -0.0867 in experiment [3]; 0.435 in experiment [4]; 0.387 in experiment [5]; -0.106 in [6]. In addition, the composite z-score in experiment [7] is 0.843; in experiment [9], -0.278; in [10], -0.0024. The z-score in experiment [8] is 0.0203 (inactive).
Turning to `O=C1[C@H]2[C@H]3[C@H](O)[C@H](O)CC(=NOC[C@@H](O)COCc4ccco4)[C@@H]3CC[C@H]2C(=O)N1C[C@@H]1CCCO1`, the composite z-score in experiment [1] was -0.861; in experiment [2], 2.29; in experiment [3], -0.213; in [4], -0.32; in [5] it was -0.323; in experiment [6] it was -0.271. Also, the composite z-score in experiment [7] was 1.22; in [9] it was -0.14; in experiment [10], 0.0139. Besides, the z-score in [8] was -0.218 (inactive).
As to `CO[C@@H]1COC(=O)[C@@H](C)NC(=O)CC=C[C@@H](C)[C@H](NS(=O)(=O)c2ccc(C)cc2)COC(=O)[C@H](C)NC(=O)CC=C[C@H]1C`, the composite z-score in [1] was -0.505; in [2], 0.441; in experiment [3] it was -0.119; in experiment [4], 0.189; in experiment [5], -0.167; in experiment [6] it was -0.523. Besides, the composite z-score was 0.388 in experiment [7], -0.0334 in experiment [9] and 0.168 in experiment [10]. In addition, the z-score in experiment [8] was 0.0404 (inactive).
`CO[C@H]1COC(=O)[C@@H](C)COC(=O)[C@H](COCc2ccccc2)NC(=O)CC=C[C@H]1C`: the composite z-score in experiment [1] is -0.325; in experiment [2], 1.45; in experiment [3], -0.156; in experiment [4] it was -0.607; in experiment [5], -1.58; in experiment [6] it was -1.19. Moreover, the results for the composite z-score in experiment [7], in experiment [9] and in experiment [10] were -1.43, 0.1 and -0.0672, respectively. The z-score in experiment [8] was -0.335 (inactive).
`CSCC[C@@H]1NC(=O)CC=C[C@@H](C)COC(=O)[C@@H](C)COC1=O`: the composite z-score is -0.324 in experiment [1]; 2.62 in [2]; -0.144 in experiment [3]; -0.456 in experiment [4]; -0.239 in [5]; -1.21 in experiment [6]. In addition, the composite z-score in experiment [7] is 0.129; in [9] it was -0.485; in experiment [10] it was -0.391. Besides, the z-score in experiment [8] is -0.371 (inactive).
Turning to `CCOC(=O)CCN1C(=O)[C@H]2[C@H]3[C@H](O)[C@H](O)CC(=NOCc4ccccc4)[C@H]3CC[C@H]2C1=O`, the composite z-score in [1] is 1.08; in experiment [2] it was -0.164; in experiment [3], -0.121; in [4], 0.11; in experiment [5], 0.206; in [6], -0.188. For the same compound, the composite z-score is -0.368 in experiment [7], 0.494 in [9] and -0.236 in experiment [10]. In addition, the z-score in [8] is -0.0531 (inactive).
For the compound `CO[C@H]1COC(=O)[C@@H]2CCCN2C(=O)CC=C[C@@H](C)[C@H](OC)COC(=O)[C@@H](OCc2ccccc2)C=C[C@@H]1C`, the composite z-score is -0.466 in experiment [1]; 1.29 in [2]; -0.175 in experiment [3]; -0.477 in experiment [4]; -0.624 in experiment [5]; -0.233 in experiment [6]. Also, the values for the composite z-score in experiment [7], in [9] and in experiment [10] were 0.269, 0.317 and 0.176, respectively. Besides, in experiment [8], the z-score is -0.0576 (inactive).
With `CCOC(=O)NN=C1C[C@@H](O)[C@@H](O)[C@@H]2[C@@H]3C(=O)N([C@@H](C)c4ccccc4)C(=O)[C@@H]3CC[C@H]12`, the composite z-score was -0.322 in experiment [1]; -0.0183 in experiment [2]; -0.085 in [3]; 0.321 in experiment [4]; 0.453 in experiment [5]; -0.0718 in [6]. The figures for the composite z-score in [7], in experiment [9] and in [10] were 0.0602, 0.252 and 0.138, respectively. Also, in experiment [8], the z-score was -0.223 (inactive).
`CC(C)CON=C1C[C@@H](O)[C@@H](O)[C@@H]2[C@@H]3C(=O)N(Cc4ccc5c(c4)OCO5)C(=O)[C@@H]3CC[C@H]12`: the composite z-score in experiment [1] is -0.504; in [2], -0.111; in experiment [3], -0.149; in experiment [4], 0.715; in [5] it was 0.392; in [6], 1.01. Also, the composite z-score in experiment [7] was 1; in experiment [9] it was 0.0313; in [10] it was -0.0645. Further, the z-score in experiment [8] was -0.261 (inactive).
For the compound `COCCNC(=O)OCC1CCCC2(CC(OC(=O)NCc3ccc4c(c3)OCO4)CC(CCC(=O)N[C@@H](C)C(=O)OC)O2)O1` (stereo not given in full), the composite z-score was -0.463 in experiment [1]; 0.362 in experiment [2]; -0.116 in experiment [3]; 0.387 in [4]; 1.05 in experiment [5]; 0.191 in experiment [6]. In addition, the composite z-score in [7] is 0.699; in experiment [9], 0.171; in [10], -0.0994. Moreover, in experiment [8], the z-score is 0.502 (inactive).
Regarding `C#CCCCON=C1C[C@@H](O)[C@@H](O)[C@@H]2[C@@H]3C(=O)N(Cc4ccccc4)C(=O)[C@@H]3CC[C@@H]12`, the composite z-score in experiment [1] is -0.19; in [2], 0.421; in experiment [3], -0.0887; in experiment [4], 0.0443; in experiment [5], 0.181; in experiment [6], 0.0645. For the same compound, the composite z-score in experiment [7] was -0.816; in experiment [9] it was 0.53; in experiment [10] it was 0.0176. The z-score in experiment [8] is -0.211 (inactive).
On to `CC(C)[C@@H](OCc1ccccc1)[C@H](C)C=NOC[C@@H](O)COCc1ccco1`, for which the composite z-score in experiment [1] was -0.457; in [2], 0.84; in [3], -0.251; in experiment [4], -0.416; in experiment [5] it was -1.08; in [6], -0.417. Further, the composite z-score is -0.569 in experiment [7], -1.53 in experiment [9] and -0.302 in [10]. Also, the z-score in experiment [8] is 0.887 (inactive).
Take `CC(C)CON=C1C[C@@H](O)[C@@H](O)[C@@H]2[C@@H]3C(=O)N(C4CCCCC4)C(=O)[C@@H]3CC[C@@H]12`: the composite z-score in [1] is -0.216; in experiment [2], 1.2; in experiment [3], -0.0955; in experiment [4], 0.0675; in [5] it was -0.0187; in experiment [6], 1.45. The composite z-score in experiment [7] was -0.115; in experiment [9], -0.0424; in experiment [10], -0.0994. Besides, in experiment [8], the z-score is -0.0468 (inactive).
In the case of `COC(=O)CC=C[C@@H](C)[C@@H]1C=C[C@H](O)[C@@H](CO)O1`, the composite z-score was -0.202 in experiment [1]; 0.124 in experiment [2]; -0.106 in experiment [3]; 0.376 in experiment [4]; 0.432 in [5]; -0.196 in experiment [6]. Besides, the composite z-score was -0.0778 in experiment [7], 0.225 in [9] and -0.176 in [10]. Further, the z-score in [8] is -0.163 (inactive).
